An excerpt weighted towards active compounds, which were near 9% of everything screened.
ALDH1A1 inh = blocks purified human ALDH1A1 activity. P00352. Purified ALDH1A1, NADH fluorescence, propionaldehyde substrate. Potency, µM (doses to about 75.3 µM), inactives show top-dose activity, negative = inhibition, most hits filed as inhibitors. 220,000 tested, 7.3% active. AID 1030;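 note: potency is the fitted concentration of half-maximal effect; plate controls were no enzyme wells and a reference inhibitor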
IMPase inh = membrane-permeable compound that blocks inositol monophosphatase; inhibition (IP1 accumulation), % at 46.1 µM; CHO-M1 cells, IP1 accumulation, HTRF TR-FRET ratio; 120,000 tested, under 10 active; AID 901; P97697; active = well fitted curve in the direction sought with a large enough effect in the signal ratio, not every such curve was filed as active; inconclusive = small, poorly fitted or top-dose-only effect, or a change in a side signal; inactive = no such curve, though single readings can be large or run the other way; the % refers to the signal ratio;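 note: cells stimulated with carbachol in lithium chloride buffer; plate controls were DMSO basal wells for no effect and reference inhibitor wells for full effect; higher means more IMPase inhibition seen as more IP1 and lower FRET ratio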
Target sequence (P97697 whole entry, looked up): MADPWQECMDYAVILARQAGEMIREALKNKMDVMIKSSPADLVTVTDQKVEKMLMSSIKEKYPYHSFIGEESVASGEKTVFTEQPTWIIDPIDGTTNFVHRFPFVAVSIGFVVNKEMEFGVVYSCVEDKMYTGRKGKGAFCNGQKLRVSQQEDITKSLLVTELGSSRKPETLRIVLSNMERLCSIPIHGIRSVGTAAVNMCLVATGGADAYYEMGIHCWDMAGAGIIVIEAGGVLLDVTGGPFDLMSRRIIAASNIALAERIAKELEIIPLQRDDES
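Cellular IMPase inhibition is scored as a rise in cytosolic IP1, detected by competitive TR-FRET between d2-labelled IP1 and a europium anti-IP1 antibody. M1-expressing CHO cells were stimulated with carbachol for 30 min at 37C, with lithium (50 mM LiCl) present in the buffer.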
HPGD block = HPGD (human) dehydrogenase inhibition; P15428; purified HPGD, NADH fluorescence kinetic, PGE2 substrate; Potency, µM, inactives show top-dose activity change, negative = inhibition, hits mostly inhibitors; 150,000 tested, 4.3% active; note: potency is the fitted concentration of half-maximal effect
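NADH formation kinetics: reaction with 30 uM PGE2 and 1 mM NAD+ (final), 20 nM enzyme, Tris-HCl pH 8 with Tween 20, after 15 min compound preincubation at room temperature. Fluorescence change, last versus first of five reads.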
The depositor's hits bear a star; ? = inconclusive; / = not tested or not shown; [ ] = another dose, or the depositor's remark. Unless noted, calls come from the whole dose curve; as a rule, active = well fitted inhibition curve with a large enough effect (not every such curve was filed as active); inconclusive = small, poorly fitted or top-dose-only effect, or another doubt; inactive = no such curve, though single readings can be large or run the other way. Unless noted, % is set by controls: 0 for no effect and ±100 for the full control effect.

SMILES | ALDH1A1 inh | IMPase inh | HPGD block
Cc1ccc(C2(O)CN(c3ccccc3C)C3=[N+]2CCS3)cc1 (stereo not given) | 20µM* | 0 | -1%
O=S(=O)(N/N=C/c1ccc(OC2CSC2)cc1)c1ccccc1 | ? | 3 | -12%
O=C(CNC(=O)c1cccc(OC(F)F)c1)OCn1nnc2ccccc2c1=O | 1% | / | /
CCOc1ccc2nc(SC3CC(=O)N(c4ccc(OC)cc4)C3=O)sc2c1 (stereo not given) | 16µM* | -2 | -27%
CCOc1ccc(NC(=O)CN2CCN(CC(=O)Nc3ccc4c(c3)OCCO4)CC2)cc1 | 8.9µM* | 18 | -15%
O=C(O)CCSc1nnc(-c2ccncc2)n1-c1ccccc1 | 9% | ? | -4%
O=C(NNS(=O)(=O)c1ccc(C(=O)NC2CCCC2)cc1)c1ccncc1 | 2.8µM* | / | /
O=C(CCC(=O)c1cccs1)OCC(=O)N1CCN(C(=O)c2ccco2)CC1 | ? | -5 | -5%
Cc1ccc(NS(=O)(=O)c2cc(C(=O)O)ccc2Cl)cc1 | -6% | -10 | 0%
COc1cccc(NC(=O)CN2C(=O)C3(OCCCO3)c3ccccc32)c1 | ? | -15 | 0%
O=C(O)CCCCn1ccc(=O)[nH]c1=O | 7%[13.5 µM] | / | -6%
CCc1[nH]nc2c1C1(C(=O)N(Cc3ccccc3)c3ccccc31)C(C#N)=C(N)O2 (stereo not given) | 7.9µM* | 5 | -15%
CC(C)Oc1cccc(C(=O)NC(=S)Nc2ccc3c4c(cccc24)CC3)c1 | -8% | ? | /
Nc1ccc(N=Nc2ccccc2)c(N)c1 | ? | / | -12%
CCC(=O)N(CCC(c1ccco1)c1ccccc1OC)Cc1cccs1 (stereo not given) | ? | 4 | -16%
CN1CCN(C(=O)C2CCC(CNS(=O)(=O)c3cccc4cccnc34)CC2)CC1 (stereo not given) | 0% | 0 | 16µM*
CCOC(=O)C(=O)/C(=C\N(C)C)c1onc(-c2ccccc2Cl)c1C(=O)OC | ? | 0[1.84 µM] | 14µM*
CCOC(=O)c1c(-c2ccc(C)o2)csc1NC(=O)CN1CCC(C(N)=O)CC1 | 25µM* | / | /
COc1ccc(N(C(=O)c2ccc(Cl)cc2)C2=CC3CCC(C2)N3C)cc1 (stereo not given) | ? | -2 | -1%
CC(C)=CCC/C(C)=C/C=O | ? | / | -11%
CCCCC/C=C\C/C=C\CCCCCCCC(=O)NCCCC(=O)O | 10% | / | -1%
COc1cc2c(cc1NC(=O)COc1ccc(Cl)cc1Br)oc1ccccc12 | / | -1 | /
CCOC(=O)c1ccccc1OC(=O)CS(=O)c1ccccc1[N+](=O)[O-] (stereo not given) | 22µM* | / | /
O=C(CSc1nc2ccccc2c(=O)n1-c1ccccc1F)Nc1ccc2c(c1)CCC2 | -13% | / | -7%
Cc1ccc2c(c1)N1C(=O)c3ccccc3C1C1=C(CC(C)(C)CC1=O)N2 (stereo not given) | 4% | 8 | -14%
SMILES | ALDH1A1 inh | IMPase inh | HPGD block
CC1=NOC(=O)/C1=C\c1ccc2c(c1)OCO2 | 13µM* | / | /
COc1cc([N+](=O)[O-])ccc1NC(=O)CSc1ccccn1 | -13% | / | /
Cc1ccc(S(=O)(=O)N(CCC#N)C2CCCCC2)c2nsnc12 | ? | / | -18%
Cc1noc(C)c1C(=O)Nc1sc2c(c1C(N)=O)CCCCC2 | 7.9µM* | 7 | ?
COc1ccc(N2C(=O)/C(=C/c3cccs3)NC2=S)cc1 | 3.2µM* | / | 3.5µM*
CCCOC(=O)/C(=C\C=C\c1ccco1)NC(=O)c1ccccc1 | 20µM* | / | /
O=S1(=O)NC(=NCCc2ccccn2)c2ccccc21 | 23% | / | /
CCOc1ccc2nc(NC(=S)N(C)C)sc2c1 | 25µM* | 12 | 14µM*
FC(F)(F)c1ccccc1-c1cncnc1NCCN1CCOCC1 | 15% | / | /
CSc1oc(-c2ccco2)nc1S(=O)(=O)c1ccc(Br)cc1 | ? | 2 | ?
Cc1ccc(OCCn2cc(C(=O)C3CCCCC3)c3ccccc32)cc1 | / | 11 | /
COc1ccc(C(=O)c2sc(Nc3ccccc3)c(C(=O)Nc3ccc(OC)c(OC)c3)c2N)cc1 | 18µM* | -3 | -14%
CCOC(=O)c1c(-c2cccc3ccccc23)csc1NC(=O)C1C2CCC(O2)C1C(=O)O (stereo not given) | 3% | / | -11%
CC(=O)C(Cl)C(=O)Nc1ccccc1 (stereo not given) | 1.3µM* | / | /
COc1ccc(Cl)cc1NC(=O)Nc1cn(C)nc1C | -6% | / | /

Screens (PubChem BioAssay)
